Experimental data as given in PubChem BioAssay.
Calls of active or inactive are those of the source.

Assay: E. coli acrAB mutant growth effects, primary screen, E. coli filamentation inducers, strain DRC39, OD650, 24 h (AID 1178);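 further: growth measured as culture turbidity by optical density at 650 nm; test concentration not given here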
Settings: higher = more signal, called active from +8 up or from −8 down

z-score, inactive:
CCCC=C(CCC)[C@@H](NC(=O)c1ccc(-c2ccccc2)cc1)c1ccc(C(=O)OC)cc1 0.0519
COC(=O)[C@@]1(Cc2ccccc2)[C@H]2c3cc(C(=O)N4CCCC4)n(Cc4ccccn4)c3C[C@H]2CN1C(=O)c1ccccc1 -0.452
O=C(CS)NCCCCCNC(=O)[C@@H]1C[C@@H]2C(=O)N[C@@H](Cc3ccccc3)C(=O)N2[C@@H]1c1ccc(O)cc1 0.411
CC(C)C[C@@H]1NC(=O)[C@H]2C[C@@H](C(=O)NCCCCCCN(C)C)[C@@H](c3cccc(OCCO)c3)N2C1=O 0.0442
COCCCNC(=O)[C@@]1(CCS(=O)(=O)c2ccccc2)N=C(c2ccc(OCCCO)cc2)O[C@H]1c1ccccc1 1.34
Cc1ccc(S[C@]2(C(=O)NCC(F)(F)F)CC(=O)N(Cc3ccccc3Cl)[C@@H]2c2ccc(CO)cc2I)cc1 0.357
O=C1O[C@@H](c2ccccc2)[C@@H](c2ccccc2)N2[C@@H](c3ccc(OCCO)cc3)[C@]3(C(=O)Nc4ccc(C#CCCO)cc43)[C@@H](C(=O)N3CCCCCCC3)[C@H]12 -0.515
CCOC(=O)C1=CCC(c2cc3ccccc3[nH]2)NC1 (stereo unspecified) -0.303
O=C1NC(=O)C2C1C=CC(C(O)Cc1ccccc1)N2Nc1ccccn1 (stereo unspecified) 0.374
C#C[C@@H]1Oc2ccccc2S(=O)(=O)N2CCC[C@H]12 -0.689
COc1ccc([Si](C)(C)[C@H]2[C@H](CCO)O[C@@]3(C(=O)N(Cc4cccc(NC(=O)[C@H](C)O)c4)c4ccccc43)[C@@H]2C)cc1 1.7
C=CCOC(=O)[C@H]1[C@@H]2C(=O)O[C@@H](c3ccccc3)[C@@H](c3ccccc3)N2[C@@H](c2ccc(OCCOC(=O)[C@H]3C[C@H]4C(=O)N5CCC[C@H]5C(=O)N4[C@H]3c3cccc(OCCO)c3)cc2)[C@]12C(=O)Nc1ccc(I)cc12 -0.277
C=C(/C(=C/C[C@@H](OC(=O)c1ccncc1)c1ccc(OCCO)cc1)c1cnc2ccccc2c1)C(C)C 0.872
O=C1C[C@]2(c3ccc([N+](=O)[O-])cc3)C(=O)N(CCN3CCOCC3)c3cc(CO)ccc3[C@H]2N1CC12CC3CC(CC(C3)C1)C2 0.577
CC(C)C[C@@H]1NC(=O)[C@H]2C[C@@H](C(=O)O)[C@@H](c3ccc(O)cc3)N2C1=O -0.139
COCCOC(=O)N1C(=O)[C@@]2(c3cc(C#Cc4ccc(OC)cc4)ccc31)[C@H](c1ccc(O)cc1)N1[C@H](c3ccccc3)[C@H](c3ccccc3)OC(=O)[C@H]1[C@@H]2C(N)=O 0.761
CC(C)NC(=O)[C@@]1(C)c2ccccc2C(=O)N(Cc2cc(F)cc(C(F)(F)F)c2)[C@H]1c1ccc(CO)cc1 -0.0821
COCCOC(=O)N1C(=O)[C@@]2(c3ccccc31)[C@H](C(N)=O)[C@H]1C(=O)O[C@H](c3ccccc3)[C@H](c3ccccc3)N1[C@@H]2c1ccccc1OCCO 0.201
CN1C(=O)C2C=CC(C(O)c3ccc(I)cc3)N(NC(=O)OC(C)(C)C)C2C1=O (stereo unspecified) -0.446
C=CCC(OC(C)=O)[C@@H]1[C@@H](N(Cc2cc3ccccc3o2)C(=O)Cc2ccc(F)cc2)c2cc(OCCCO)ccc2N1C(=O)Cc1ccc(OC)cc1 (stereo partly specified) -0.201
CN1C(=O)C2C=CC(C(O)C(c3ccccc3)c3ccccc3)N(NC(=O)OC(C)(C)C)C2C1=O (stereo unspecified) -0.963
COCCCNC(=O)[C@]1(CCC(=O)OC(C)(C)C)N=C(c2ccc(OCCCO)cc2)O[C@@H]1c1ccccc1N=[N+]=[N-] 0.615
O=C1O[C@@H](c2ccccc2)[C@@H](c2ccccc2)N2[C@@H](c3ccccc3OCCO)[C@]3(C(=O)Nc4ccc(C#CCCO)cc43)[C@@H](C(=O)O)[C@H]12 0.0701
CN1C(=O)C2C(C1=O)C1C=C(CCCO)C2C(c2ccc(CN3CCCC3)cc2)N1C (stereo unspecified) -0.815
COC(=O)[C@@]1(Cc2ccc(F)cc2)[C@@H]2C(=CC(=O)[C@H]2CC(=O)C(=O)N(C)C)CN1C(=O)c1ccccc1 -0.0125
[N-]=[N+]=NCc1ccccc1C[C@]1(C(=O)NCc2ccccc2)N=C(c2ccc(OCCCO)cc2)O[C@H]1c1ccccc1N=[N+]=[N-] 0.82
C=C(COC)/C(=C/C[C@H](OC(=O)c1ccncc1)c1ccc(CO)o1)c1cc(C(=O)OC)ccc1OC -0.268
CS(=O)(=O)CCOC(=O)C1=CC(CCCO)=CC(c2cccs2)N(Cc2cccc(OC(F)(F)F)c2)C=C1C(=O)OCCS(C)(=O)=O (stereo unspecified) 0.596
CCCNC(=O)[C@@H]1c2ccccc2C(=O)N(Cc2ccccc2Cl)[C@H]1c1ccc(CO)cc1 0.812
CCc1cccc(NC(=O)O[C@H]2[C@H](OC(=O)Nc3ccc4c(c3)OCO4)[C@@H](OC(=O)Nc3ccc4c(c3)OCO4)[C@@H](OC)O[C@@H]2CO)c1 1.57
COC(=O)[C@@]1(Cc2ccc(OC)cc2)[C@H]2c3cc(C(=O)N4CCCC4)n(Cc4cc(F)c(F)c(F)c4)c3C[C@H]2CN1C(=O)c1ccccc1 -0.824
CN(C)C(=O)[C@@]1(Cc2ccccc2)N=C(c2ccc(OCCCO)cc2)O[C@H]1c1ccccc1CN=[N+]=[N-] -0.0193
COc1ccc([Si](C)(C)[C@@H]2[C@@H](CCO)O[C@]3(C(=O)N(Cc4ccc(NC(C)=O)cc4)c4ccccc43)[C@H]2C)cc1 -0.486
O=C1O[C@@H](c2ccccc2)[C@@H](c2ccccc2)N2[C@@H](c3ccc(O)cc3)[C@]3(C(=O)Nc4ccccc43)[C@@H](C(=O)O)[C@H]12 -0.0134
O=C1c2ccccc2[C@@]2(Cc3ccccc3N(C3CC3)C2=O)[C@H](c2ccc(CO)cc2)N1Cc1ccccc1C(F)(F)F -0.201
O[C@@H](Cc1ccccc1)[C@H]1C2C=CCCC(c3ccccc3)=C2CN1Cc1cccc(Cl)c1 (stereo partly specified) 3.04
